Assay results reported in PubChem BioAssay (NCI).
About 83,000 compounds went through this panel and 20% of them were active in at least one assay; those are over-represented in the sample as a whole.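 Single-dose data. Exposure time 48 hours. Values below 10 considered active.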 The source made the active and inactive calls.

How the values were obtained:
Assay in all cases: NCI-60 one-dose screen, 48 h (100 = growth as untreated, 0 = no growth, -100 = all killed)
Settings in all cases: 10 µM unless noted
SR leukemia = tested on: SR leukemia
RPMI-8226 leukemia = tested on: RPMI-8226 leukemia
OVCAR-8 ovarian = tested on: OVCAR-8 ovarian
OVCAR-5 ovarian = tested on: OVCAR-5 ovarian
OVCAR-4 ovarian = tested on: OVCAR-4 ovarian
SK-OV-3 ovarian = tested on: SK-OV-3 ovarian
IGROV1 ovarian = tested on: IGROV1 ovarian
OVCAR-3 ovarian = tested on: OVCAR-3 ovarian
HS 578T breast = tested on: HS 578T breast
NCI/ADR-RES ovarian = tested on: NCI/ADR-RES ovarian
T-47D breast = tested on: T-47D breast
BT-549 breast = tested on: BT-549 breast
MDA-MB-435 melanoma = tested on: MDA-MB-435 melanoma
SW-620 colon = tested on: SW-620 colon
MCF7 breast = tested on: MCF7 breast
HCC-2998 colon = tested on: HCC-2998 colon
KM12 colon = tested on: KM12 colon
HCT-116 colon = tested on: HCT-116 colon

Measured: growth

Cc1cc(-c2ccc(N=Nc3c(S(=O)(=O)O)cc4cc(S(=O)(=O)O)cc(O)c4c3O)c(C)c2)ccc1N=Nc1c(S(=O)(=O)O)cc2cc(S(=O)(=O)O)cc(O)c2c1O
inactive: SR leukemia 148% | RPMI-8226 leukemia 114% | OVCAR-8 ovarian 99.5% | OVCAR-5 ovarian 99.4% | OVCAR-4 ovarian 103% | SK-OV-3 ovarian 88.9% | IGROV1 ovarian 80.6% | OVCAR-3 ovarian 120% | HS 578T breast 78.6% | NCI/ADR-RES ovarian 108% | T-47D breast 92.2% | BT-549 breast 108% | MDA-MB-435 melanoma 103% | SW-620 colon 114% | MCF7 breast 101% | HCC-2998 colon 106% | KM12 colon 114%

O=C(NO)c1ccc(CNc2cccc3nc(C4CC4)n(-c4ccccc4)c(=O)c23)cc1
active: SR leukemia 1.62% | RPMI-8226 leukemia -26.6% | OVCAR-8 ovarian -15.4% | IGROV1 ovarian 8.21% | OVCAR-3 ovarian 0.886% | NCI/ADR-RES ovarian -10.7% | SW-620 colon 0.537% | HCT-116 colon -22.1% | KM12 colon 8.66%
inactive: OVCAR-5 ovarian 35.7% | OVCAR-4 ovarian 11.5% | SK-OV-3 ovarian 16% | HS 578T breast 39.8% | T-47D breast 22.9% | BT-549 breast 64% | MDA-MB-435 melanoma 10.3% | MCF7 breast 27.6%

CC(C)(C)c1nn(-c2ccccc2)c2c1C(=O)CSC(c1ccccc1Cl)N2 (stereo unspecified)
inactive: RPMI-8226 leukemia 42.9% | OVCAR-8 ovarian 35.7% | OVCAR-5 ovarian 46.8% | OVCAR-4 ovarian 72.5% | IGROV1 ovarian 30.3% | OVCAR-3 ovarian 11.3% | HS 578T breast 47.5% | T-47D breast 29.3% | BT-549 breast 44.6% | SW-620 colon 37.1% | MCF7 breast 17.1% | HCC-2998 colon 24.9% | KM12 colon 32.5%
active: SR leukemia -13.8% | SK-OV-3 ovarian 7.26% | NCI/ADR-RES ovarian 0.0963% | MDA-MB-435 melanoma -12.4%

COC(=O)OC1C(O[C@H]2C[C@H]3[C@@H]4CC=C5C[C@@H](O)CC[C@]5(C)[C@H]4CC[C@]3(C)[C@H]2[C@H](C)C(=O)CCC(C)C)OCC(O)C1OC1OCC(O)C(O)C1OC(=O)c1ccc(OC)cc1 (stereo partly specified)
inactive: OVCAR-8 ovarian 26.8% | OVCAR-5 ovarian 31.2% | OVCAR-4 ovarian 57.1% | IGROV1 ovarian 29.5% | OVCAR-3 ovarian 58.1% | NCI/ADR-RES ovarian 70.5% | KM12 colon 39.2%
active: SR leukemia 2.6% | RPMI-8226 leukemia -40.7% | SK-OV-3 ovarian -44.5% | HS 578T breast -16.5% | T-47D breast -5.41% | BT-549 breast 6.19% | MDA-MB-435 melanoma -15.3% | SW-620 colon -55.9% | MCF7 breast -8.41% | HCT-116 colon 5.29%

CCOC(=O)C1=C(C(=O)OCC)N(c2cc(OC)c(OC)c(OC)c2)C(N)=C(C#N)C1c1cc(=O)[nH]c2ccccc12 (stereo unspecified)
inactive: SR leukemia 93.5% | RPMI-8226 leukemia 114% | OVCAR-8 ovarian 105% | OVCAR-5 ovarian 101% | OVCAR-4 ovarian 101% | SK-OV-3 ovarian 97% | IGROV1 ovarian 98.2% | OVCAR-3 ovarian 110% | HS 578T breast 97.2% | NCI/ADR-RES ovarian 101% | T-47D breast 95.4% | BT-549 breast 96.5% | MDA-MB-435 melanoma 96.6% | SW-620 colon 99.2% | MCF7 breast 96% | HCT-116 colon 100% | KM12 colon 102%

NC(CCC(=O)NC(CS)C(=O)NCC(=O)O)C(=O)O (stereo unspecified)
inactive: SR leukemia 97.3% | RPMI-8226 leukemia 74.2% | OVCAR-8 ovarian 98.7% | OVCAR-5 ovarian 97.6% | OVCAR-4 ovarian 108% | SK-OV-3 ovarian 116% | IGROV1 ovarian 98.1% | OVCAR-3 ovarian 110% | HS 578T breast 107% | NCI/ADR-RES ovarian 107% | T-47D breast 107% | BT-549 breast 119% | MDA-MB-435 melanoma 106% | SW-620 colon 103% | MCF7 breast 103% | HCC-2998 colon 60% | KM12 colon 108%

Cc1ccc(Nc2cccc3ccccc23)cc1
inactive: SR leukemia 62.1% | RPMI-8226 leukemia 76.5% | OVCAR-8 ovarian 96.2% | OVCAR-5 ovarian 93.2% | OVCAR-4 ovarian 78.9% | SK-OV-3 ovarian 101% | IGROV1 ovarian 73.2% | OVCAR-3 ovarian 89.1% | HS 578T breast 83.4% | NCI/ADR-RES ovarian 78.1% | T-47D breast 65.1% | BT-549 breast 103% | MDA-MB-435 melanoma 29.7% | SW-620 colon 77.7% | MCF7 breast 38.4% | HCC-2998 colon 88.1% | KM12 colon 59.4%

S=C(S)Oc1cccc2cccnc12
inactive: SR leukemia 87.7% | RPMI-8226 leukemia 106% | OVCAR-8 ovarian 108% | OVCAR-5 ovarian 108% | OVCAR-4 ovarian 92.2% | SK-OV-3 ovarian 100% | IGROV1 ovarian 86.1% | OVCAR-3 ovarian 120% | HS 578T breast 96.2% | NCI/ADR-RES ovarian 106% | T-47D breast 107% | BT-549 breast 98.4% | MDA-MB-435 melanoma 104% | SW-620 colon 105% | MCF7 breast 95.8% | HCT-116 colon 95.9% | KM12 colon 109%

C#Cc1cccc(Nc2nc3cc([N+](=O)[O-])ccc3nc2Nc2ccc(O)cc2)c1
active: SR leukemia 3.34% | OVCAR-3 ovarian -26.2% | T-47D breast -0.313% | SW-620 colon -52.9% | MCF7 breast 2.84% | HCC-2998 colon 5.14% | KM12 colon -36.3%
inactive: RPMI-8226 leukemia 11.9% | OVCAR-8 ovarian 18.3% | OVCAR-5 ovarian 45.8% | OVCAR-4 ovarian 43.9% | SK-OV-3 ovarian 39% | IGROV1 ovarian 27.2% | HS 578T breast 44.6% | NCI/ADR-RES ovarian 24.7% | BT-549 breast 27.7% | MDA-MB-435 melanoma 12.2%

O=C(CCCCCCN1CC(=O)N2[C@@H](c3ccc(Cl)c(Cl)c3)c3[nH]c4ccccc4c3C[C@H]2C1=O)NO
active: SR leukemia 7.56% | RPMI-8226 leukemia 6.04% | IGROV1 ovarian -10.5%
inactive: OVCAR-8 ovarian 50.3% | OVCAR-5 ovarian 46.3% | OVCAR-4 ovarian 45.6% | SK-OV-3 ovarian 73.6% | OVCAR-3 ovarian 35.3% | HS 578T breast 64.8% | NCI/ADR-RES ovarian 93.3% | T-47D breast 27.9% | BT-549 breast 63.7% | MDA-MB-435 melanoma 47.3% | SW-620 colon 33% | MCF7 breast 29% | HCT-116 colon 23.2% | KM12 colon 69.8%

O=C1/C(=C/N2N=C(c3ccc(Cl)cc3)CC2c2ccccc2O)SC(=S)N1c1cccc(C(F)(F)F)c1 (stereo unspecified)
inactive: SR leukemia 42% | RPMI-8226 leukemia 25.4% | OVCAR-8 ovarian 59.7% | OVCAR-5 ovarian 82.3% | OVCAR-4 ovarian 37% | SK-OV-3 ovarian 74% | IGROV1 ovarian 43.7% | OVCAR-3 ovarian 54.6% | HS 578T breast 71% | NCI/ADR-RES ovarian 56.4% | T-47D breast 27.4% | BT-549 breast 71.7% | MDA-MB-435 melanoma 64.6% | SW-620 colon 64.7% | MCF7 breast 15.7% | HCT-116 colon 45.5% | HCC-2998 colon 62.3% | KM12 colon 38%

OCCN(CCO)c1ccc2ccccc2c1
inactive: SR leukemia 104% | RPMI-8226 leukemia 110% | OVCAR-8 ovarian 104% | OVCAR-5 ovarian 98.8% | OVCAR-4 ovarian 104% | SK-OV-3 ovarian 98.3% | IGROV1 ovarian 93.7% | OVCAR-3 ovarian 103% | HS 578T breast 105% | NCI/ADR-RES ovarian 98.7% | T-47D breast 96.6% | BT-549 breast 101% | MDA-MB-435 melanoma 104% | SW-620 colon 105% | MCF7 breast 93.3% | HCT-116 colon 89.3% | HCC-2998 colon 108% | KM12 colon 99.9%

CCOC(=O)C#Cc1c(C(=O)OCC)nnn1[C@@H]1O[C@H](COC(C)=O)[C@@H](OC(C)=O)[C@H]1OC(C)=O
inactive: SR leukemia 22.8% | RPMI-8226 leukemia 94.8% | OVCAR-8 ovarian 94.1% | OVCAR-5 ovarian 100% | OVCAR-4 ovarian 104% | SK-OV-3 ovarian 109% | IGROV1 ovarian 91.5% | OVCAR-3 ovarian 62.1% | HS 578T breast 96.2% | NCI/ADR-RES ovarian 104% | T-47D breast 60.2% | BT-549 breast 111% | MDA-MB-435 melanoma 104% | SW-620 colon 13.6% | MCF7 breast 41.8% | HCT-116 colon 92.4% | KM12 colon 109%

c1cn2cc(-c3ccc4ncn(C5CCCCC5)c4c3)nc(-c3ccc4c(c3)ncn4C3CCCCC3)c2n1
active: SR leukemia 2.47% | RPMI-8226 leukemia -37.9% | OVCAR-8 ovarian -24.1% | OVCAR-5 ovarian -24% | OVCAR-4 ovarian 2.84% | SK-OV-3 ovarian -71.9% | IGROV1 ovarian -41.9% | OVCAR-3 ovarian -85.2% | HS 578T breast 3.4% | NCI/ADR-RES ovarian 1.11% | T-47D breast -17.7% | BT-549 breast -48.9% | MDA-MB-435 melanoma -73% | SW-620 colon -3.82% | MCF7 breast -3.78% | HCT-116 colon -61.4% | KM12 colon -61.1%

CC(C)=CC[C@@H]1CC2(CC=C(C)C)C(=O)C(OC3(C(=O)c4ccccc4)C(=O)C4(CC=C(C)C)C[C@@H](CC=C(C)C)C(C)(C)C(CC=C(C)C)(C4=O)C3=O)(C(=O)c3ccccc3)C(=O)C(CC=C(C)C)(C2=O)C1(C)C (stereo partly specified)
inactive: OVCAR-5 ovarian 14.9% | OVCAR-4 ovarian 20.4% | IGROV1 ovarian 15.5% | HCC-2998 colon 10.7%
active: SR leukemia 4.95% | RPMI-8226 leukemia -23% | OVCAR-8 ovarian 1.06% | SK-OV-3 ovarian 2.61% | OVCAR-3 ovarian -9.05% | HS 578T breast 1.98% | NCI/ADR-RES ovarian 5.81% | T-47D breast 1.58% | BT-549 breast -2.41% | MDA-MB-435 melanoma 6.28% | SW-620 colon 9.62% | MCF7 breast 2.12% | KM12 colon 6.68%

CCOC(=O)c1ccc2c(c1)nc(-c1ccc(Cl)cc1)n2-c1cc(C(C)(C)C)[nH]n1
active: SR leukemia -22.3% | NCI/ADR-RES ovarian 4.4% | MDA-MB-435 melanoma -31.2% | MCF7 breast 9.39%
inactive: RPMI-8226 leukemia 75.6% | OVCAR-8 ovarian 70.1% | OVCAR-5 ovarian 60.5% | OVCAR-4 ovarian 63.5% | SK-OV-3 ovarian 18.9% | IGROV1 ovarian 42.3% | OVCAR-3 ovarian 13.5% | HS 578T breast 53.9% | T-47D breast 49.3% | BT-549 breast 16.8% | SW-620 colon 42.1% | HCC-2998 colon 56.1% | KM12 colon 29.9%

N#CCCn1cnc2c(N)ncnc21
inactive: SR leukemia 98% | RPMI-8226 leukemia 101% | OVCAR-8 ovarian 96.5% | OVCAR-5 ovarian 98.4% | OVCAR-4 ovarian 107% | SK-OV-3 ovarian 99.6% | IGROV1 ovarian 125% | OVCAR-3 ovarian 109% | HS 578T breast 99.5% | NCI/ADR-RES ovarian 109% | T-47D breast 95.4% | BT-549 breast 103% | MDA-MB-435 melanoma 102% | SW-620 colon 102% | MCF7 breast 97.1% | HCC-2998 colon 113% | KM12 colon 106%
